Data on 59 molecules can be found in PubChem BioAssay AID1508602 (The Scripps Research Institute Molecular Screening Center, 2020).

Molecules are shown by their SMILES. Among all 650,000 compounds or so, about 6,800 (1%) were called active. What follows is part of a selection rich in actives, with near analogues and random picks from the rest. Values without a mark were called inactive. No stated cut-off is given here; in the data, active means activation above about 4.9%; inactive means the rest.

For the assay, the target named is G-protein coupled receptor 151 (Homo sapiens) (UniProt Q8TDV0). As to the kind of experiment: activators of human GPR151, primary screen, cell-based, PathHunter beta-arrestin, luminescence (AID 1508602).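 Further: 0% = median of compound wells and 100% = cells with positive control.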 To be noted: PathHunter beta-arrestin GPR151 cells, at 11.2 µM, hits give high values.
Sequence of G-protein coupled receptor 151 (Homo sapiens) (Q8TDV0 whole entry, looked up): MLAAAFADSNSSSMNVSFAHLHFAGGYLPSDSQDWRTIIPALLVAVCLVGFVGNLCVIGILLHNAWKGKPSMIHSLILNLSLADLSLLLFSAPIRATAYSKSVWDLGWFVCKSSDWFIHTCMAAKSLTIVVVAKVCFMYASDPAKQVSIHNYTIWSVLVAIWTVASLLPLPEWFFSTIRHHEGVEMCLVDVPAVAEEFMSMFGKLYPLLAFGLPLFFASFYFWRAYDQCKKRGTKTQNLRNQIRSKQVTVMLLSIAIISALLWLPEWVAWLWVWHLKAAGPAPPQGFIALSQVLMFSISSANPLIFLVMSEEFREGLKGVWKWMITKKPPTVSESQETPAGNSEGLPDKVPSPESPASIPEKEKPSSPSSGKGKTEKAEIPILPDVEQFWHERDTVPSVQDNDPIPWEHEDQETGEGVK
Turning to `C=CCn1c(SCC(=O)N2c3ccccc3CC2C)nc2sc(C)c(C)c2c1=O` (centres undefined), the activation was 0.176%. Next, `COc1ccc(NC(=O)c2cc3cccc(OC)c3oc2=O)cc1OC`: -1.45%.

As for `COc1cc(/C=C/C(=O)O)ccc1OCc1ccccc1F`, the activation was -0.0946%. In the case of `COCCNC(=S)N1CCN(c2ncccn2)CC1` it was -1.93%; in that of `CC1=C(C(=O)Nc2nc3ccc(Br)cc3s2)C(c2ccccc2C)C2=C(CC(C)(C)CC2=O)N1` (centres undefined), 1.38%; in that of `Cc1cnc(Nc2ccc(N3CCOCC3)cc2)nc1NCc1cccc(C(F)(F)F)c1`, 6.5% (active). In the case of `CCOCCn1c(=O)c2c(nc3n2CCCN3c2ccc(Br)cc2)n(C)c1=O` it was 0.326%; in that of `CCOC(=O)c1cc2c(=O)n3ccccc3nc2n(Cc2ccco2)c1=NC(=O)c1ccc(Cl)cc1`, -0.357%. Consider `Cc1cc(S(=O)(=O)n2cc(-c3cccc(F)c3)c(N)n2)ccc1F`, for which the activation was 0.532%. In the case of `Brc1cnc(NC2CCCCC2)nc1` it was 7.99% (active); in that of `Cc1cc(N2CCOCC2)ccc1/C=C1\C(=O)NC(=S)N(c2ccccc2)C1=O`, 0.368%; in that of `COc1ccc(/C=C(\C#N)C(=O)Nc2cccc(S(=O)(=O)N3CCCCC3)c2)cc1`, 6.12% (active).

`c1ccc(Nc2nccc(Nc3ccc(N4CCOCC4)cc3)n2)cc1`: the activation was 2.16%. In the case of `O=C(N1CCCCCC1)C12CC3CC(CC(C3)C1)C2` it was 0.202%; in that of `COc1ccc(NC(=O)C23CCC(C)(C(=O)C2)C3(C)C)c(OC)c1` (centres undefined), 0.482%; in that of `O=S(=O)(NCc1csc(-c2cccnc2)n1)c1ccc2ccccc2c1`, 5.9% (active). Next, `CSc1ccc(/C=N/NC(N)=S)cc1`: 0.328%; `Cc1cc(=O)[nH]c(SCC(=O)Nc2ccc(C(N)=O)cc2)n1`: -0.979%. In the case of `COc1ccccc1NC(=O)CSc1nnc(-c2ccc(O)cc2)o1` it was -0.782%; in that of `CCc1cccc(C)c1NC(=O)/C=C/C(=O)O`, 0.671%; in that of `Cc1ccc(S(=O)(=O)Cn2nnnc2CN2CCN(c3ccccc3F)CC2)cc1`, 8.05% (active).

For `COc1nc(Nc2ccccc2)nc(-c2c(C)noc2C)n1`, the activation is 5.15% (active). Regarding `CCCCc1ccc(NC(=O)CN2C(=O)C(C)SC(C)C2=O)cc1` (centres undefined), the activation is 6.11% (active). In the case of `CCC(C)C(=O)N1CCc2c(C(=O)NCc3ccsc3)c(OC)cc(=O)n2CC1` (centres undefined) it was 0.148%; in that of `O=C(CSc1nnnn1-c1ccc(F)cc1)N1CCc2ccccc21`, -1.53%. In the case of `CC1CCCN(CC(O)COc2ccc3c(c2)OCO3)C1` (centres undefined) it was -0.477%; in that of `CCOC(=O)c1c(NC(=O)C(C)Sc2nnc(CNC(=O)COc3ccccc3)n2-c2cccc(Cl)c2)sc2c1CCC2` (centres undefined), -0.72%; in that of `CC(=O)Nc1nnc(CCOCC(C)OCCc2nnc(NC(C)=O)s2)s1` (centres undefined), 5.04% (active). Next, `COCCn1c(C)cc(C(=O)COC(=O)C2COc3ccccc3O2)c1C` (centres undefined): 0.229%. Take `COc1ccc(/C=C2\C(=O)NC(=O)N(c3ccc([N+](=O)[O-])cc3)C2=O)cc1OC`: the activation was -0.83%. Next, `Cn1c(SCCN2CCCCC2)nnc1C1CCN(C/C=C/c2ccco2)CC1`: 1.24%; `COc1cc(CN2CCN(CC3CCCCC3)C(CCO)C2)ccc1O` (centres undefined): -0.725%; `O=C(CNC(=O)c1ccc(NC2CC2)c([N+](=O)[O-])c1)Nc1ccc(F)c(F)c1F`: 0.807%. Next, `CCOC(=O)C1=C(C)N=c2s/c(=C\c3cccc(OC)c3OCC)c(=O)n2C1c1ccccc1OC(C)C` (centres undefined): 2.86%; `CCOC(=O)N1CCC(NC(=O)c2ccc(N3CC4CC(C3)c3cccc(=O)n3C4)c(NC(=O)c3ccc(OC)cc3)c2)CC1` (centres undefined): -1.15%.

Turning to `O=C(CN1C(=O)NC2(CCCCCC2)C1=O)Nc1ccc(S(=O)(=O)N2CCCC2)cc1`, the activation is 1.73%.

For `CC(C)c1nc2sc3c(NCCCO)ncnc3c2c2c1COC(C)(C)C2`, the activation is 1.25%. In the case of `Cc1ccc(OCCN2CCNCC2)c(Cl)c1` it was 0.0124%; in that of `Cc1cccc(C)c1OCC(=O)OCCNC(=O)c1cccnc1`, 2.35%. In the case of `O=C(CCCCn1c(=O)[nH]c2ccccc2c1=O)N1CCN(c2cccc(Cl)c2)CC1` it was -0.11%. Next, `CCN(CC)C(=O)C1CCCN(c2cc(NCCN(C(C)C)C(C)C)nc(N)n2)C1` (centres undefined): 4.23%.

In the case of `CCOC(=O)c1ccc2nc(NC(=O)CSc3nc4ccccc4[nH]3)sc2c1`, the activation was 7.06% (active). Next, `O=C(Nc1ccc(F)c(Cl)c1)/C(=C/c1cccc([N+](=O)[O-])c1)NC(=O)c1cccs1`: 0.762%; `COc1ccc(-c2c(C)nn3c(NCCN(C)C)cc(C)nc23)cc1`: 0.306%. In the case of `C=CCN1C(=O)/C(=C\c2cc(Br)ccc2OCC)C(=O)NC1=S` it was 0.0155%; in that of `O=C(CN1C(=O)CCC1=O)Nc1ccc(S(=O)(=O)N2CCOCC2)cc1`, 6.57% (active); in that of `CN(CC(=O)Nc1c(F)cccc1F)S(=O)(=O)c1ccc(Cl)cc1`, 0.4%. In the case of `CC1CCN(CCCNc2nc(=S)[nH]c3ccccc23)CC1` it was -3.01%; in that of `CC[n+]1cc(C)ccc1/C=C/c1ccc(N(C)C)cc1`, 5.25% (active).

`COc1ccc([N+](=O)[O-])cc1NC(=O)c1cccc(Cl)c1Cl`: the activation is -1.48%.

On to `Cc1ccc(N2C(=O)CC(N3CCN(Cc4ccc(Cl)cc4)CC3)C2=O)cc1Cl` (centres undefined), for which the activation is 5.11% (active). In the case of `O=C1CCN(Cc2cc(F)cc(F)c2)CCN1Cc1ccc(Cl)s1` it was -0.0282%.

As for `O=[N+]([O-])c1ccc2ncnc(Nc3cccc(C(F)(F)F)c3)c2c1`, the activation was 5.31% (active). In the case of `CCN(CC)c1nc(Nc2ccccc2)nc(Nc2ccccc2)n1` it was 6.59% (active). In the case of `CC(C)(C)C(=O)Nc1ccnn1C1CCN(Cc2ccccc2C(F)(F)F)CC1`, the activation was 0.711%. On to `CCc1ccc(CN(C)C(=O)CC2(c3ccccc3Cl)CC(=O)N(C)C2=O)cc1` (centres undefined), for which the activation was 0.519%. Next, `O=C(Cc1ccc([N+](=O)[O-])cc1)Nc1cccc(Cl)c1`: -0.456%; `COC(=O)C1=CN(CC2CCCO2)C=C(C(=O)OC)C1c1ccc(OC)c(O)c1` (centres undefined): 1.3%; `COc1ccccc1CNC(=O)C1CCN(Cc2nc(-c3ccccc3C)oc2C)CC1`: -0.157%.
